38 compounds from PubChem BioAssay (NCI) can be followed below.

Compounds without any hit were thinned out: in the full panel of roughly 83,000, 20% have a hit.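 Single-dose data. Exposure time 48 hours. Values below 10 considered active.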 Values without a mark were called inactive. Calls of active or inactive are those of the source.

For the first assay, the system named is OVCAR-3 ovarian. Nature of the assay: NCI-60 one-dose screen, 48 h (100 = growth as untreated, 0 = no growth, -100 = all killed). Conditions: 10 µM unless noted.
On to `CC1[C@H]2[C@H](C[C@H]3[C@@H]4CC=C5c6sc(Nc7ccccc7F)nc6CC[C@]5(C)[C@H]4CC[C@@]32C)O[C@]12CC[C@@H](C)CO2` (stereo not given in full), for which the growth is -74.3% (active). Consider `O=C(c1ccccc1)c1ccc2nc(-c3cccc(Cl)c3)[nH]c2c1`, for which the growth was 116%. Same read-out and setting: then `OCNc1ccc(-n2cnc3cc(-c4ccc(O)cc4)ccc32)cc1C(F)(F)F`, with 15.9%; and `CCOC(=O)C(N=Nc1ccc(S(=O)(=O)N=C(N)N)cc1)C(C)=O` (stereo not given), with 113%. Still for that read-out and setting: then `CCOC(=O)/C=C/c1cccc2c1C(=O)NC(C)(c1cc3cc(Cl)ccc3oc1=O)N2` (stereo not given), with 34.4%; and `C#CCOc1cc(N(CC)CC)ccc1C(C(=O)NC(C)(C)C)N(C(=O)C1CCc2cc(F)ccc2O1)c1ccc(Br)cc1` (stereo not given), with 107%; and `CCCCCCCCc1ccc(C(=O)Nc2ccc(C)cc2C(=O)O)cc1C`, with 108%. On the same count and under the same terms, as for `C#CCOc1cc(N(CC)CC)ccc1C(C(=O)NC(C)(C)C)N(C(=O)C1CCc2cc(F)ccc2O1)c1ccc(F)c(Cl)c1` (stereo not given), the figure is 57.7%; as for `CCOC(=O)C1=C(N)N(c2ccccc2)C2=C(C(=O)CC(C)(C)C2)C1c1ccc([N+](=O)[O-])cc1` (stereo not given), 121%; as for `C=C1CC[C@@H]2[C@]3(C)COC(c4ccccc4)O[C@@H]3CC[C@@]2(C)[C@@H]1C/C=C1/C(=O)OCC1OC(C)=O` (stereo not given in full), -88.2% (active). As for `C#C[C@]1(O)CC[C@H]2[C@@H]3CC=C4c5sc(-c6ccc([N+](=O)[O-])cc6)nc5CC[C@]4(C)[C@H]3CC[C@@]21C`, the growth was -25.2% (active). Still for that read-out and setting: as for `CN1CCN(/C(=N\c2sc(-c3ccccc3)nc2-c2ccccc2)c2ccccc2)CC1`, the figure is 111%; as for `N=C1N=C(SCc2nc3ccccc3[nH]2)NC(=O)/C1=C/c1ccc(Cl)cc1`, 114%. Still for that read-out and setting: then `C/C(=N\N=C1/C(=O)Nc2ccc(Cl)cc21)c1ccc2c(c1)Nc1ccccc1S2`, with -66.9% (active). On the same count and under the same terms, as for `Cc1cccc(NC(=O)CN2CCN(c3ncnc4c3cnn4-c3ccccc3)CC2)c1`, the figure is 98.9%. In the case of `CN(C)CCOc1ccc(C(=O)C2[C@H](c3ccc(Cl)cc3)[C@@H](c3ccccc3)NC23C(=O)Nc2ccccc23)cc1` (stereo not given in full), the growth is 73.2%. Regarding `COc1ccc2[nH]cc(-c3nnc(N)nc3-c3cn(C)c4ncc(Br)cc34)c2c1`, the growth is 65.7%.

The next assay concerns HS 578T breast. The assay is described as above. Conditions: 10 µM unless noted.
As to `COc1c(F)ccc(C(=O)Nc2ccc3nc(NC(=O)C4CCCN(S(=O)(=O)C5CC5)C4)sc3c2)c1F` (stereo not given), the growth was 17.6%. Still for that read-out and setting: as for `CCOC(=O)C1=C(N)N(c2ccccc2)C2=C(C(=O)CC(C)(C)C2)C1c1ccc(N2CCOCC2)cc1` (stereo not given), the figure is 95.1%. The same measure, in the same setting: then `OCC1(CCCc2ccccc2)CCCN(c2nccc3ccccc23)C1` (stereo not given), with 42%. Still for that read-out and setting: as for `COc1ccc(/C=N/NC(=O)Cn2nc(Cc3ccc(OC)cc3)c3onc(C)c3c2=O)cc1`, the figure is 36.3%; as for `O=[N+]([O-])c1ccc(/C=C/c2nc3ccccc3n3c(=S)[nH]nc23)cc1`, 75.7%. Take `COC(=O)/C=C/c1cccc2c1C(=O)NC(C)(c1cc3ccccc3oc1=O)N2` (stereo not given): the growth was 72%. Same read-out and setting: as for `CCN(CC)c1ccc(/C=N/Nc2nc(-c3ccc(Br)cc3)cs2)c(O)c1`, the figure is 102%; as for `O=C(c1ccccc1)C(c1c[nH]c2ccccc12)c1c[nH]c2ccccc12`, 61%; as for `CC1(C)CC[C@]2(C(=O)Nc3ccc(Br)cc3)CC[C@]3(C)C(=CCC4[C@@]5(C)C[C@@H](O)[C@H](O)[C@@](C)(CO)C5CC[C@]43C)C2C1` (stereo not given in full), -0.476% (active). Same read-out and setting: then `CC(/C=C1\SC(=S)N(CCCC(=O)NC(CC(C)C)C(=O)O)C1=O)=C\c1ccccc1` (stereo not given), with 97.5%; and `Cn1cc(-c2cc(N)n3nc(-c4cn(C)c5ccccc45)cc3n2)c2cc(Br)ccc21`, with -7.42% (active); and `Cc1ccc(NCC(=O)Cn2cc(COc3ccc(C=Nc4cnc5ccccc5c4)cc3)nn2)cc1`, with 106%. Still for that read-out and setting: then `Cc1ccc([C@H]2C(C(=O)c3ccc(Cl)cc3)C3(N[C@@H]2c2ccccc2)C(=O)Nc2ccc(Cl)cc23)cc1` (stereo not given in full), with 74.4%. Consider `Cc1cc2nc3c4ccccc4n(CCNCCN(C)C)c3nc2cc1C`, for which the growth is 44.9%. Still for that read-out and setting: as for `Cc1ccccc1[C@H]1C(C(=O)c2ccc(Cl)cc2)C2(N[C@@H]1c1ccccc1)C(=O)Nc1ccc(Br)cc12` (stereo not given in full), the figure is 10.7%; as for `CC(C)c1sc(NC(=O)c2cc(NC(=O)c3cc(NC(=O)c4cscn4)cn3C)cn2C)nc1C(=O)NCCCN(C)C`, 23.3%; as for `CC(=O)OC[C@@]1(C)C2CC[C@]3(C)C(CC=C4C5CC(C)(C)CC[C@]5(C(=O)Nc5ccc(C)cc5)CC[C@]43C)[C@@]2(C)C[C@@H](OC(C)=O)[C@@H]1OC(C)=O` (stereo not given in full), 86%. Still for that read-out and setting: then `O=C1CC(Sc2n[nH]c(-c3ccncc3)n2)C(=O)N1c1ccc(Br)cc1` (stereo not given), with 111%. On the same count and under the same terms, then `COc1cc2c3c(n(CCCN4CCC[C@@H]4CO)c(=O)c2cc1OC)-c1cc2c(cc1C3=O)OCO2`, with -6.35% (active); and `C=C1CCC2C3(C)COC(c4ccc(F)cc4)OC3CCC2(C)C1C/C=C1/C(=O)OCC1O` (stereo not given), with -5.65% (active); and `Cc1sc(C(NC(=O)OCCn2c([N+](=O)[O-])cnc2C)C(F)(F)Cl)nc1-c1ccc(OC(F)(F)F)cc1` (stereo not given), with -31.1% (active).

On to `CC1[C@H]2[C@H](C[C@H]3[C@@H]4CC=C5c6sc(Nc7ccccc7F)nc6CC[C@]5(C)[C@H]4CC[C@@]32C)O[C@]12CC[C@@H](C)CO2` (stereo not given in full), for which the growth is -16.1% (active). Still for that read-out and setting: as for `O=C(c1ccccc1)c1ccc2nc(-c3cccc(Cl)c3)[nH]c2c1`, the figure is 108%; as for `OCNc1ccc(-n2cnc3cc(-c4ccc(O)cc4)ccc32)cc1C(F)(F)F`, 11.2%.

As for `CCOC(=O)C(N=Nc1ccc(S(=O)(=O)N=C(N)N)cc1)C(C)=O` (stereo not given), the growth is 111%.

In the case of `CCOC(=O)/C=C/c1cccc2c1C(=O)NC(C)(c1cc3cc(Cl)ccc3oc1=O)N2` (stereo not given), the growth is 41%.

For the compound `C#CCOc1cc(N(CC)CC)ccc1C(C(=O)NC(C)(C)C)N(C(=O)C1CCc2cc(F)ccc2O1)c1ccc(Br)cc1` (stereo not given), the growth is 88.3%. The same measure, in the same setting: then `CCCCCCCCc1ccc(C(=O)Nc2ccc(C)cc2C(=O)O)cc1C`, with 93.1%; and `C#CCOc1cc(N(CC)CC)ccc1C(C(=O)NC(C)(C)C)N(C(=O)C1CCc2cc(F)ccc2O1)c1ccc(F)c(Cl)c1` (stereo not given), with 75.2%; and `CCOC(=O)C1=C(N)N(c2ccccc2)C2=C(C(=O)CC(C)(C)C2)C1c1ccc([N+](=O)[O-])cc1` (stereo not given), with 100%.

With `C=C1CC[C@@H]2[C@]3(C)COC(c4ccccc4)O[C@@H]3CC[C@@]2(C)[C@@H]1C/C=C1/C(=O)OCC1OC(C)=O` (stereo not given in full), the growth is 61.5%. Same read-out and setting: then `C#C[C@]1(O)CC[C@H]2[C@@H]3CC=C4c5sc(-c6ccc([N+](=O)[O-])cc6)nc5CC[C@]4(C)[C@H]3CC[C@@]21C`, with 29.6%; and `CN1CCN(/C(=N\c2sc(-c3ccccc3)nc2-c2ccccc2)c2ccccc2)CC1`, with 88.7%; and `N=C1N=C(SCc2nc3ccccc3[nH]2)NC(=O)/C1=C/c1ccc(Cl)cc1`, with 98.3%.

For `C/C(=N\N=C1/C(=O)Nc2ccc(Cl)cc21)c1ccc2c(c1)Nc1ccccc1S2`, the growth is 9.82% (active). The same measure, in the same setting: then `Cc1cccc(NC(=O)CN2CCN(c3ncnc4c3cnn4-c3ccccc3)CC2)c1`, with 88.2%; and `CN(C)CCOc1ccc(C(=O)C2[C@H](c3ccc(Cl)cc3)[C@@H](c3ccccc3)NC23C(=O)Nc2ccccc23)cc1` (stereo not given in full), with 77.4%; and `COc1ccc2[nH]cc(-c3nnc(N)nc3-c3cn(C)c4ncc(Br)cc34)c2c1`, with 55.7%.
